# About 3,200 (25%) of roughly 13,000 compounds showed an effect of 50% or more. The list shows a part of the results.
# System: P. falciparum stage V gametocytes
# Set-up: BacTiter-Glo ATP luminescence viability of purified stage V gametocytes in 384-well plates, per cent inhibition versus DMSO
# Details: 48 h, 5 µM; inhibitor
row,SMILES,% Inhibition [%]
1,COc1ccc(OC)c2c1CCN(CCN1CCC(C(=O)Nc3ccc(C(=O)Nc4ccc(Cl)cc4)cc3)CC1)C2 [TCMDC-138820],2.402
2,CC(=O)Nc1ncc(C(=O)Nc2ccc(-c3cccc(-c4nc5ccc(C(F)(F)F)cc5[nH]4)c3)cc2)s1 [TCMDC-136919],-27.65
3,Cc1cc(C)c2[nH]cc(C(=O)O)c(=O)c2c1 [TCMDC-123953],3.462
4,CC(=O)Nc1nc(C(=O)Nc2cccc(-c3ccc(-c4nc5cccc(C)c5[nH]4)s3)c2)cs1 [TCMDC-137132],-23.79
5,O=C(NC1CCN(Cc2ccccc2)CC1)c1ccc(-c2nc3cc(Cl)c(F)cc3[nH]2)cc1 [TCMDC-140093],-50.28
6,O=C(O)C(F)(F)F.c1ccc2[nH]c(-c3ccc(-c4ccc(CNCC5CCCO5)cc4)s3)nc2c1 (stereo not shown) [TCMDC-133106],-3.113
7,O=C(/C=C/c1ccc2ccccc2c1)NCC1(c2ccc(-c3ccccc3)cc2)CCOCC1 [TCMDC-134257],16.18
8,CC1CN=C(c2ccc(NC(=O)Nc3ccc(C4=NCC(C)N4)cc3)cc2)N1 (stereo not shown) [TCMDC-137210],-10.63
9,CCn1c(Cc2ccccc2)nnc1Sc1ccc([N+](=O)[O-])c(C#N)c1 [TCMDC-135236],79.04
10,Cc1cc2[nH]c(-c3ccc(C(=O)NCCCN4CCN(c5cccc(Cl)c5)CC4)s3)nc2cc1Cl [TCMDC-140031],-0.02415
11,NCc1cccc(-c2ccc(CNC3CCN(Cc4ccccc4)CC3)cc2)c1 [TCMDC-140486],46.75
12,O=C(Nc1cccc(-c2ccc(CN3CCC(O)CC3)cc2)c1)c1cccc(Cl)c1 [TCMDC-132645],-15.01
13,C/C=C/COc1ccc(-c2c(C)[nH]c(C)c(Cl)c2=O)cc1 [TCMDC-134729],76.24
14,Cc1nc(-c2nc(N3CCOCC3)ncc2-c2ccsc2)sc1C [TCMDC-125356],0.6256
15,CN1CCCC(CN2CCN(Cc3cccc(-c4cccc(-c5nc6ccccc6[nH]5)c4)c3)CC2)C1 (stereo not drawn) [TCMDC-133912],100.3
16,CN1CCN(c2ccc(Nc3c(C(N)=O)cnc4cc(-c5ccoc5)ccc34)cc2)CC1.Cl [TCMDC-135440],-93.68
17,Cc1cccc2nc(-c3ccc(-c4ccc(CN5CC(C)OC(C)C5)cc4)cc3)[nH]c12.O=C(O)C(F)(F)F (stereo not shown) [TCMDC-133823],-0.7329
18,CCN(CC)c1ccc2nc(N)nc(N)c2c1 [TCMDC-137860],-57.34
19,CC(C)c1ccc(CN2CCCCC(NC(=O)c3cc(-c4ccccc4Cl)cs3)C2)cc1 (stereo not shown) [TCMDC-134464],-27.61
20,O=C(Nc1ccc(OC2CCN(Cc3ccc(F)cc3)CC2)c(Cl)c1)c1ccsc1 [TCMDC-133745],-5.727
21,Cc1cccc2nc(-c3cccc(-c4cccc(CNCCNC(=O)c5ccnn5C)c4)c3)[nH]c12.O=C(O)C(F)(F)F [TCMDC-133005],-4.375
22,Cc1c(C)c2c(c(C)c1O)CCC(C)(CCC(=O)O)O2 (stereo not drawn) [TCMDC-131686],-4.216
23,CC1(C)N=C(N)N=C(N)N1OCOc1ccc(Cl)cc1 [TCMDC-131734],26.86

row,SMILES,% Inhibition [%]
1,COc1c(O)cc2oc(-c3ccc(O)cc3)cc(=O)c2c1O [TCMDC-123942],46.88
2,O=C(/C=C/c1ccc(Cl)c(Cl)c1)NCCCCCN1CC[C@H](NC(=O)c2sc3ccccc3c2Cl)C1 [TCMDC-139562],48.14
3,COc1ccc(Nc2nccc(N3CCC(NC(=O)C(C)c4ccc(Cl)cc4)C3)n2)cc1 (stereo not shown) [TCMDC-133612],-10.01
4,CCNC[C@H]1CCCN1CCOc1ccc(-n2cnc3cc(-c4ccc(Cl)cc4)sc3c2=O)cc1OC [TCMDC-134841],68.56
5,CC(=O)c1sc(Cc2nc3ccccc3s2)nc1C [TCMDC-125337],10.02
6,CCc1cn2c3c(cc(C(=O)N[C@@H](Cc4ccccc4)[C@H](O)CNC4CC4)cc13)N(CC)S(=O)(=O)CC2 [TCMDC-135553],73.35
7,NC1=NC(c2ccccc2)N(c2ccc(Cl)c(Cl)c2)C(N)=N1 (stereo not shown) [TCMDC-136305],1.025
8,S=C(NCCN1CCOCC1)Nc1ccccc1 [TCMDC-123845],-18.32
9,CCCCCCN1CCC(NCc2ccc(OCCN3CCCC3)cc2)CC1 [TCMDC-141663],42.97
10,COc1ccc2ncc(Cl)c(CCN3CC[C@@H](CNCc4cc5c(cn4)OCS5)C3)c2n1 [TCMDC-135904],-4.396
11,CC(C)(C)Oc1ccc(C[C@@H]2NC3(C(=O)N(Cc4ccc(Cl)c(Cl)c4)c4ccccc43)C3C(=O)N(c4ccc(Br)cc4)C(=O)C32)cc1 (stereo partly shown) [TCMDC-139775],-22.32
12,CC1(C)C(=O)Nc2ccc3c(c21)CC1SC(=O)NN=C31 (stereo not shown) [TCMDC-131539],68.11
13,COc1cc(Nc2ccnc3cc(-c4ccncc4)ccc23)cc(OC)c1OC [TCMDC-138293],-25.86
14,CN(C)CCOc1cc(NC(=O)Nc2cccc([N+](=O)[O-])c2)ccc1I [TCMDC-139158],11.15
15,C=C1C(C(=O)OCC)=CN(CC)c2cc(O[C@@H]3CCN(C(=O)OC(C)(C)C)C3)ccc21 [TCMDC-135647],15.51
16,NC1CCN(Cc2ccc(-c3ccc(-c4nc5cc(F)ccc5[nH]4)cc3)cc2)C1 (stereo not shown) [TCMDC-133872],102.5
17,COc1ccc(Nc2nccc(NCC(O)c3cccc(C(F)(F)F)c3)n2)cc1 (stereo not shown) [TCMDC-136585],-13.64
18,CC(C)(C)[C@@H](Nc1ccc(C#N)c2ccccc12)C(=O)NC1(Cc2ccc(O)cc2)CCCC1 [TCMDC-136782],18.1
19,NCCCNc1nc(Nc2cccc(C(N)=O)c2)c2c(=O)[nH]ccc2n1 [TCMDC-135053],0.6256
20,Cc1noc(C)c1-c1cccc(CNCc2ccc(-c3cccc(-c4nc5cccc(C)c5[nH]4)c3)cc2)c1.O=C(O)C(F)(F)F [TCMDC-133052],-22.75
21,COc1cc(NC(=O)NC(CCN2CCC3(CCc4ccccc43)CC2)c2ccc(Cl)c(Cl)c2)cc(OC)c1OC (stereo not shown) [TCMDC-141765],-19.84
22,O=C(Cn1c(CCc2cccc(F)c2F)nc(=O)c2ccccc21)N(Cc1ccc(-c2ccc(C(F)(F)F)cc2)cc1)C1CCN(C2=NCCS2)CC1 [TCMDC-136537],107.4
23,COc1ccc(NC(C)C(=O)Nc2ccc(Br)cc2)cc1S(=O)(=O)N1CCCCC1 (stereo not shown) [TCMDC-125032],-25.53

row,SMILES,% Inhibition [%]
1,Cc1cc(N(C)C)nc(Nc2ccc(NC(=O)c3ccc(F)cc3)cc2)n1 [TCMDC-124723],5.364
2,CCCN(CCC)C(=O)c1cc(C(=O)N[C@@H](Cc2ccccc2)[C@H](O)CNCc2cccc(OC)c2)cc(N2CCCCS2(=O)=O)c1 [TCMDC-138893],-16.98
3,Cc1cccc2[nH]c(-c3cccc(-c4ccc(NC(=O)Nc5ccsc5)cc4)c3)nc12 [TCMDC-133211],22.09
4,COc1ccc(-c2cccc(NC(=O)c3cccc(C#N)c3)c2)cc1CN1CCN(C)CC1 [TCMDC-132624],71.95
5,Cc1cc(N)ncc1-c1ccc(NC(=O)Nc2cc(C(F)(F)F)ccc2F)cc1 [TCMDC-133438],25.29
6,Cc1cccc2nc(-c3cccc(-c4cccc(C(=O)NCCc5cn(C)cn5)c4)c3)[nH]c12 [TCMDC-132494],-97.59
7,COc1cccc(CNC(=O)c2cc(CNCc3ccccc3)ccc2-c2cccc(CNCc3ccc(-c4ccccc4)cc3)c2)c1 [TCMDC-139616],14.44
8,COc1cc2nc(N3CCC(CNC(=O)/C=C/c4cccc(C)c4)CC3)nc(N)c2cc1OC [TCMDC-138156],-2.985
9,CC(C)N(CCOc1ccc2c(c1)N(C(=O)Nc1cc(Br)cc(C(F)(F)F)c1)CC2)C(C)C [TCMDC-140250],-0.9347
10,COc1ccc(CNCCc2cccs2)cc1-c1ccc(OC)c(S(=O)(=O)NCCN2CCCC2)c1 [TCMDC-132476],71.75
11,CN(C)S(=O)(=O)c1ccc(Nc2nc(NCCC3C=NC=N3)nc3cc[nH]c(=O)c23)cc1 (stereo not shown) [TCMDC-135045],-6.172
12,COc1ccc2sc(CNCCCNc3cc(=O)c4ccccc4[nH]3)c(Cl)c2c1 [TCMDC-140334],-8.727
13,CC1(C)N=C(N)N=C(N)N1OCCCc1ccccc1 [TCMDC-131689],3.846
14,O=C(NC1CCN(Cc2ccc(O)cc2)CC1)c1ccc(Cl)c(Cl)c1 [TCMDC-141735],18.11
15,COc1ccc(-c2cccc(NC(=O)c3cccc(C#N)c3)c2)cc1CN1CCC(O)CC1 [TCMDC-132626],84.74
16,Cc1cccc(C)c1N1CCN(C2CCC(NC(=O)/C=C/c3ccccc3)CC2)CC1 (stereo not shown) [TCMDC-132881],-29.57
17,COc1cc2nc(NCCc3ccccc3)nc(NCc3cnn(C)c3C)c2cc1OC [TCMDC-135459],100.1
18,CCN(CC)CCCSc1ccc(-c2ccc(SCCCN(CC)CC)cc2)cc1 [TCMDC-131824],99.62
19,C[C@H](NC(=O)c1c(CN2CCN(C(=O)C(C)(C)C)CC2)c(-c2cccs2)nc2ccccc12)C1CCCCC1 [TCMDC-141723],-7.5
20,CN(C)CCNC(=O)c1cc2c(-c3ccc(Cl)cc3)nn(C)c2s1 [TCMDC-123580],-36.25
21,OCC1CCN(Cc2cccc(-c3ccc(-c4nc5ccc(F)cc5[nH]4)cc3)c2)CC1 [TCMDC-133934],-11.78

# — paper PMC4552634, “A New Set of Chemical Starting Points with Plasmodium falciparum Transmission-Blocking Potential for Antimalarial Drug Discovery” (PLoS ONE, 2015)
